Data from publication PMC5540273 (PLoS ONE, 2017).

These molecules were tested on PHKG2. Details: concentration: 1 μM, replicates: in singlicate; n = 1.
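Also: KINOMEscan kinase panel screen.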

| Compound | %Inh [%] |
| --- | --- |
| Cc1cccc(-c2nc(Nc3ccc4ncsc4c3)c3ccccc3n2)n1 [GW867588] | 0 |
| CCc1nc(-c2cccc(C)c2)c(-c2ccnc(NCc3ccccc3)c2)s1 | 22 |
| COc1cc2ncn(-c3cc(OCc4sccc4Cl)c(C(N)=O)s3)c2cc1OC [GSK448459] | 0 |
| Cc1c2ccc(N(C)c3ccnc(Nc4cccc(S(N)(=O)=O)c4)n3)cc2nn1Cc1ccccc1.Cl.Cl [GW787226] | 0 |
| Nc1nc(-c2ccc3c(N)n[nH]c3c2)cc(N2CCCC2)n1 [GSK2227430] | 0 |
| COCCNC(=O)c1ccc(-c2cc(C(=O)NC3CC3)cc(F)c2C)cc1 [GW868318] | 0 |
| COc1ccc(Nc2nccc(N3CCC(NC(=O)Nc4cc(C)ccc4C)C3)n2)cc1 (stereo not shown) [GSK1379741] | 0 |
| COc1ccc(CNC(=O)NC2CCN(c3ccnc(Nc4ccc(OC)cc4)n3)C2)cc1 (stereo not shown) [GSK1379727] | 0 |
| COc1ccc(Nc2ncc(C#N)c(Nc3ccccc3C(N)=O)n2)cc1N1CCN(C)CC1.Cl [GSK1558669] | 85 |
| O=c1cc(N2CCOCC2)nc2n(Cc3cccc(C(F)(F)F)c3)ccn12 [GSK2297543] | 4 |
| NS(=O)(=O)c1cccc(-c2ccc3nccc(-c4cccc(S(N)(=O)=O)c4)c3c2)c1 [GW867253] | 5 |
| c1ccc(-c2cc(-c3c[nH]nc3-c3ccccn3)ccn2)cc1 [GW576604] | 0 |
| Cc1nnc(-c2ccc(C)c(-c3ccc(C(=O)Nc4ccc(NS(C)(=O)=O)cc4)cc3)c2)o1 [GW702865] | 0 |
